This is an account of results in PubChem BioAssay AID2606 (The Scripps Research Institute Molecular Screening Center, 2010).

Out of some 320,000 compounds screened, about 160 (0.05%) were called active. Rule as the data show it: active = inhibition above about 38%; inactive = the rest. The full list was thinned out, with actives kept by preference.

Serine protease Rv3671c (Mycobacterium tuberculosis (strain ATCC 25618 / H37Rv)), sequence (P9WHR9 whole entry, looked up, the tested form may be a part): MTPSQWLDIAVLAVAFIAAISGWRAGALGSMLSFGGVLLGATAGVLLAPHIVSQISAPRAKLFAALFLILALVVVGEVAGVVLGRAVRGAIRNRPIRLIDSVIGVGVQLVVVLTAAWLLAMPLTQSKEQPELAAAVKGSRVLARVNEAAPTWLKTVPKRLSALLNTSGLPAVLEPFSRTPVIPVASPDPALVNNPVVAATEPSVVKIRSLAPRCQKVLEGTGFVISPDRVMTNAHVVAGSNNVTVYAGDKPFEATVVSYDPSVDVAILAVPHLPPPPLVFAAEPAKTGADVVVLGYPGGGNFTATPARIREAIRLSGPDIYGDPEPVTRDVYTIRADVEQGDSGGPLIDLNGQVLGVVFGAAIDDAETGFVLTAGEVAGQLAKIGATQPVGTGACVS

This test addresses Serine protease Rv3671c (Mycobacterium tuberculosis (strain ATCC 25618 / H37Rv)) (UniProt P9WHR9). Put plainly: Rv3671c serine protease inhibitors, primary screen, biochemical, fluorescence polarization, M. tuberculosis H37Rv (AID 2606).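 Also: extracellular domain of Rv3671c used as enzyme; 0% = enzyme with DMSO and 100% = no enzyme.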 Conditions: at 5.96 µM; hits give high values. Background: In fluorescence polarisation assays a small probe gives low polarisation when free and higher when bound to something large.
Usually inhibition stands for the change of the read-out against control, counted positive when it falls. As to `C/C=C/C=C/C(=O)OCC(=O)Nc1ccc(Cl)cc1`, the inhibition is -1.55% (inactive).
The result for `CC(C)n1c(O)c(N=Nc2ccccn2)c2ccccc21` reads 3.27% (inactive); that for `Cc1ccccc1CCN(CC(=O)NC1CCCCC1)C(=O)c1csnn1`, -0.33% (inactive).
The result for `O=C(CN(c1cc(C(F)(F)F)ccc1Cl)S(=O)(=O)c1ccccc1)NCc1cccnc1` reads 4.36% (inactive).
Under `C=CCN1CCN(C(=O)CCCc2ccccc2)CC1` stands -7.87% (inactive); under `O=C(Nc1sc2c(c1-c1nc3ccccc3[nH]1)CCCC2)C1CC1`, -3.57% (inactive).
In the case of `Cc1nc2nc[nH]n2c(=O)c1NC(=O)c1cccc(OCC(C)C)c1`, the inhibition was 2.66% (inactive).
The result for `Cc1ccc(S(=O)(=O)N[C@@H](Cc2ccccc2)C(=O)N2CCC(C(=O)N[C@H](C(=O)O)C(C)O)CC2)cc1` (stereo not given in full) reads -3.25% (inactive); that for `CC(c1nnc(SCC(=O)Nc2sccc2C#N)n1-c1ccc(Cl)cc1)N(C)C` (stereo not given), 3.82% (inactive); that for `COCCN(C(=O)CSCc1ccc(C)cc1)c1c(N)n(CC(C)C)c(=O)[nH]c1=O`, 8.34% (inactive).
The result for `O=S(=O)(c1cc(Cl)ccc1Cl)N1CCN(Cc2ccco2)CC1` reads -5.87% (inactive); that for `C=CCn1c(-c2ccc(Cl)cc2)ccc(C#N)c1=O`, -12.4% (inactive); that for `Cc1cc(NC(=O)CCC(=O)N(Cc2ccccc2)C(C(=O)NC2CCCC2)c2ccc(C)o2)no1` (stereo not given), -5.73% (inactive).
Under `COc1ccccc1C(=O)Nc1ccc(OCC(=O)N2CCCCC2)cc1` stands -8.76% (inactive); under `COCCn1c(N)c(NCc2ccccc2)c(=O)[nH]c1=O`, -10.5% (inactive).
As for `CS(=O)(=O)c1ccc(Cl)c(NC(=O)COC(=O)c2ncc(Cl)c(Cl)c2Cl)c1`, the inhibition was 0.74% (inactive).
Under `O=C(COC(=O)c1cc(=O)[nH]c2ccccc12)Nc1nc(-c2cccc(Br)c2)cs1` stands -76% (inactive).
Under `CC(Sc1nnc(Cc2ccc([N+](=O)[O-])cc2)o1)C(N)=O` (stereo not given) stands -0.21% (inactive).
The result for `O=C(CNS(=O)(=O)c1ccc2ccccc2c1)Nc1ccc(F)c(F)c1F` reads 2.38% (inactive); that for `C[C@@H]1NC(=O)[C@@]2(C)[C@@H](c3ccccc3)[C@H]3COc4ccccc4[C@@H]3N2C1=O`, -7.74% (inactive).
In the case of `COc1ccc(CCNC(=O)C2CC3Cn4c(nc5cc(C)c(C)cc54)C3N2C)cc1` (stereo not given), the inhibition was -15.6% (inactive).
The result for `CC(=O)N(C)c1ccc(NC(=O)Nc2cccc3ccccc23)cc1` reads 1.7% (inactive); that for `COc1ccc(Cn2c(O)c(/C=C3/C=CC=N3)c(=O)[nH]c2=O)cc1`, -6.46% (inactive); that for `Fc1ccccc1CCNc1nnnn1-c1ccccc1`, -6.29% (inactive).
The result for `O=C(NCc1ccccc1)[C@@H]1CSC2c3ccccc3C(=O)N21` (stereo not given in full) reads 5.62% (inactive); that for `CCCCn1c(N)c(N(CCOC)C(=O)c2cccc(S(=O)(=O)N(C)c3ccccc3)c2)c(=O)[nH]c1=O`, 3.05% (inactive).
Under `CCc1ccc(N(C(=O)c2csnn2)C(C(=O)NC2CCCCC2)c2cccnc2)cc1` (stereo not given) stands -1.12% (inactive); under `CC(O)CN(Cc1ccc(Cl)cc1)CC(C)O` (stereo not given), 6.26% (inactive).
Regarding `CCOc1ccc(OCC)c(NC(=O)CN(C)S(=O)(=O)c2cccc3nsnc23)c1`, the inhibition was 4.81% (inactive).
Under `CCC(C)c1ccc(NC(=O)COC(=O)C2CCCC2)cc1` (stereo not given) stands -4.19% (inactive).
The result for `Cc1ccc2c(C)c(C(=O)N3CCN(c4ccncc4)CC3)oc2c1C` reads 10.5% (inactive).
The result for `CCCCCCCNc1nc(Cl)nc(NCCO)n1` reads 1.57% (inactive); that for `COCCn1c(SCC(=O)c2[nH]c(C)c(C(C)=O)c2C)nc2ccccc2c1=O`, 1.17% (inactive).
Take `CC(C)(COC(=O)Nc1ccccc1)COC(=O)Nc1ccccc1`: the inhibition is -8% (inactive).
Under `COc1ccc(Br)cc1CN1CCN(C(=O)c2cccc(OC)c2OC)CC1` stands -2.08% (inactive); under `O=C1CCCN1CCCNC(=S)Nc1ccc(F)c(Cl)c1`, -6.09% (inactive).
As for `COc1ccc(/C=N/N=C/c2c[nH]c(=O)c(C#N)c2Nc2ccccc2)cc1`, the inhibition is -1.73% (inactive).
On to `O=C(O)c1ccn(COc2ccc(Br)cc2)n1`, for which the inhibition is 5.52% (inactive).
As to `CC(C)CC(COCc1ccc(Cl)cc1)N1CCN(C(=O)c2ccc(C(F)(F)F)cc2)CCC1=O` (stereo not given), the inhibition was -15.8% (inactive).
The result for `O=S(=O)(NC1CC2CCC1C2)c1ccc(Cl)cc1` (stereo not given) reads 0.26% (inactive); that for `CCN(C(=O)CSc1nnnn1-c1ccccc1OC)C1CCS(=O)(=O)C1` (stereo not given), 2.72% (inactive); that for `CN=C(c1ccccc1)c1c(C)cccc1C`, 10.9% (inactive).
The result for `O=C(O)c1ccc2c(=O)n3c(nc2c1)/C(=C/c1ccc(Cl)c([N+](=O)[O-])c1)CC3` reads 8.14% (inactive).
With `COC(C/C=C/C(=O)[C@@H](C)OCc1ccccc1)OC`, the inhibition was -4.04% (inactive).
The result for `C=C1C2C[C@H](O)C(C)(C)[C@@]2(O)[C@H](O)C[C@]23C[C@@](C)(O)[C@H](CC[C@H]12)[C@H]3O` (stereo not given in full) reads 8.16% (inactive); that for `Cc1noc(C)c1NC(=O)Nc1ccc2c(c1)C(=O)N([C@H](C)CO)C[C@H](C)[C@@H](CN(C)C(=O)Nc1ccc(C(F)(F)F)cc1)O2`, 0.65% (inactive).
Under `CSc1ccc(C(=O)C2CCCN(C(=O)c3ccc(C)nc3)C2)cc1` (stereo not given) stands 1.04% (inactive).
With `Cc1ccc(N2CCN(c3ccc([N+](=O)[O-])cn3)CC2)c(C)c1`, the inhibition was -8.33% (inactive).
The result for `CN(C)CC(C)(C)CNC(=O)c1cc(Br)cc(Br)c1O` reads 9.55% (inactive).
`CC1(c2ccccc2)NC(=O)N(CC(=O)N2CC(=O)Nc3ccccc32)C1=O` (stereo not given): the inhibition is -3.96% (inactive).
Under `COc1ccc(NC(=O)C2C3CCC(O3)C2C(=O)O)cc1OC` (stereo not given) stands -2.75% (inactive).
Under `NNC(=O)c1cnn(-c2ccccc2)c1C(F)(F)F` stands 2.2% (inactive); under `CCCN(CCC)S(=O)(=O)c1ccc(C(=O)NNC(=O)c2cc(OC)c(OC)c(OC)c2)cc1`, 2.22% (inactive); under `O=C(O)C1=NN(c2c(F)c(F)cc(F)c2F)C(=O)CC1`, -8.71% (inactive).
Under `O=C(CSc1nnc(-c2ccoc2)o1)N1CCOCC1` stands 6.68% (inactive).
Consider `C/C(=N/NS(=O)(=O)c1ccccc1)c1ccc(NC(=O)C(F)(F)F)cc1`, for which the inhibition was -8.65% (inactive).
The result for `CCOc1ccc(S(=O)(=O)N(CC(=O)NCC(F)(F)F)Cc2ccco2)cc1` reads 4.73% (inactive); that for `CC(C)(C)NS(=O)(=O)NC(=O)C1=C(N2CCCC2)COC1=O`, -1.86% (inactive); that for `CCn1c(SCC(=O)Nc2ccc(Br)cc2)nc2sc3c(c2c1=O)CCN(C)C3`, -7.34% (inactive).
Consider `O=C(NC1CC1)C1=C[C@H](c2coc3ccccc3c2=O)C[C@H](OCCCCO)O1`, for which the inhibition was 2.33% (inactive).
Under `O=C(NCc1ccccc1)C1=C[C@@H](c2ccccc2)C[C@@H](OCCCCO)O1` stands -9.25% (inactive); under `O=C1CN(C(=O)COc2c(Cl)cccc2Cl)c2ccccc2N1`, 0.62% (inactive).
As for `CC1CC(=NNC(=O)C2COc3ccccc3O2)CC(C)(C)C1` (stereo not given), the inhibition is -11% (inactive).
The result for `CC1CCCN(C(C(=O)Nc2ccc(C(C)C)cc2)c2ccc3c(c2)OCO3)C1` (stereo not given) reads 2.73% (inactive); that for `CCC(=NC1CC(C)(C)NC(C)(C)C1)C1=C(O)CC(C)(C)CC1=O`, -1.22% (inactive); that for `CCc1cccc2c(C=C(C#N)C#N)cn(CC(=O)N3CCCCC3)c12`, -5.84% (inactive).
The result for `COc1ccc(C(=O)c2c3ccc([N+](=O)[O-])cc3[n+]([O-])n2CCCN)cc1` reads -2.98% (inactive).
The result for `Cc1c(Br)c([N+](=O)[O-])nn1CC(=O)Nc1sc2c(c1C(=O)OC(C)C)CCC(C)C2` (stereo not given) reads -2.96% (inactive); that for `O=C(NCc1ccccc1)c1ccc(CNc2c(N3CCCC3)c(=O)c2=O)cc1`, 3.23% (inactive); that for `CCN(CC)C(=O)CSc1nnc(-c2cnccn2)n1-c1ccc(C)cc1`, -10.7% (inactive).
`CCOC(=O)[C@@H]1[C@H]2COc3ccc(Br)cc3[C@H]2N2C(=O)N(c3ccc(Cl)cc3)C(=O)[C@@]12C`: the inhibition is -4.24% (inactive).
Under `O=c1[nH]c2ccccc2n2c(-c3ccccc3)nnc12` stands -13% (inactive).
The result for `C/C(=N/NC(=O)CN1CCN(S(=O)(=O)c2ccc(Br)cc2)CC1)c1ccncc1` reads -1.08% (inactive).
Under `Cn1sc(=O)c2cc(S(=O)(=O)NC3CC3)ccc21` stands -8.37% (inactive); under `Cc1cnc(C(=O)N2CCCC(C(=O)c3ccc(C(F)(F)F)cc3)C2)cn1` (stereo not given), -4.62% (inactive); under `COc1cccc(CNc2ncc(-c3ccccc3)n2C)c1`, -4.35% (inactive).
For the compound `CCCCc1cc2c(s1)CCCC/C2=N/O`, the inhibition was -4.78% (inactive).
The result for `C=CCOc1cccc(CNCc2cccnc2)c1` reads 4.49% (inactive); that for `O=C(NCCN1CCOC1=O)C1CCC(=O)N(CCc2ccc(Cl)cc2)C1` (stereo not given), -0.05% (inactive).
Under `CCc1cccc(NC(=O)CCCN2C(=O)C(c3ccccc3)Oc3cccnc32)c1` (stereo not given) stands -9.9% (inactive); under `CCn1ncc(CNC(=O)C2(C)CC2(Br)Br)c1C` (stereo not given), -2.88% (inactive); under `OC(c1ccccc1)c1nccn1Cc1ccccc1` (stereo not given), 0.91% (inactive).
For the compound `COCCN(Cc1nc(-c2ccc(C(F)(F)F)cc2)no1)C(C)C`, the inhibition is -6.51% (inactive).
Under `C=C1CCC(N(O)c2cc(C)on2)C(=C)CCC2C1CC2(C)C` (stereo not given) stands -8.68% (inactive); under `COc1ccc(OC)c(NC(=O)Cc2cccs2)c1`, 2.15% (inactive); under `O=C(Cn1ccc([N+](=O)[O-])n1)NCc1cccs1`, 2.31% (inactive).
Under `COc1cccc(/C=C2\SC(=N)N(c3ccc(F)cc3)C2=O)c1` stands 7.8% (inactive).
For `O=C1c2ccccc2C(=O)N1CCc1nn[nH]n1`, the inhibition was -7.39% (inactive).
The result for `C=CCn1c(=S)[nH]c2scc(-c3ccco3)c2c1=O` reads 6.27% (inactive).
Under `CCCCn1c(=S)[nH]c2cc(S(=O)(=O)N3CCCCC3)ccc21` stands -12.1% (inactive).
